# From PubChem BioAssay
# PI5P4K alpha inh = qHTS for Inhibitors of phosphatidylinositol 5-phosphate 4-kinase (PI5P4K) | PI5P4Kalpha enzyme, ADP-Glo luminescence, 60 min; active compounds read low | max response, % | actives 1.2% (n = 330,000); active means max response of -50% or lower; inconclusive means between -30% and -50%; inactive means -30% or higher; further: value at the top dose of about 77 µM; on the % scale 0 is the no-effect control and ±100 the full control effect
#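 ADP-Glo luminescence end-point after a 60 min room-temperature kinase reaction. PI5P4Kalpha and substrate in HEPES pH 7.4 buffer with EGTA, 0.1% CHAPS and 5% DMSO; ATP at 5 microM final.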
# Rango complex inh = qHTS Assay for Inhibitors of Rango (Ran-regulated importin-beta cargo) - Importin beta complex formation; Potency, µM (series often up to 92.2 µM), for inactives: top-dose inhibition of complex formation; Importin subunit beta-1 (Homo sapiens), Q14974; Rango CFP/YFP FRET sensor + importin beta, 45 min; actives 0.031% (n = 340,000); AID 540263, 2011; calls by dose curve;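 further: potency means the concentration at half of the fitted maximal effect; 0% = DMSO wells and 100% = buffer wells lacking importin beta; nearly all actives have a fitted effect of over 15% in size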
#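 FRET biosensor (snurportin 1 IBB flanked by EYFP and cerulean), 50 nM, with compound 5 min, then 0.125 microM importin beta in PBS, 1 mM DTT, 0.02% Tween-20, 0.1% BSA. CFP/YFP ratio read after 45 min at room temperature; pre-read flags interference.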
# VDR inhibitor = Inhibitors of the vitamin D receptor (VDR): qHTS; Vitamin D3 receptor (Homo sapiens), P11473; VDR-SRC2-3 peptide fluorescence polarization, 2 h; Potency, µM, for inactives: max response, negative = inhibition, hits mostly inhibitors; actives 0.93% (n = 400,000); AID 504847, 2011; further: potency means the concentration at half of the fitted maximal effect; on the % scale 0 is the no-effect control and ±100 the full control effect
#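 Inhibition of the VDR/SRC2-3 peptide interaction is quantified by fluorescence polarization. Compounds (23 nl, pintool) incubate with the reagents for 2 hours at ambient room temperature.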
# PLK1 PBD block = qHTS for Inhibitors of PLK1-PDB (polo-like kinase 1 - polo-box domain): Primary Screen. Plk1 PBD binding of FITC phosphopeptide, fluorescence polarization. Potency, µM, for the others: max response, negative = inhibition, hits mostly inhibitors. Serine/threonine-protein kinase PLK1 (Homo sapiens), P53350. actives 2.8% (n = 360,000); further: potency means the concentration at half of the fitted maximal effect; series mostly up to about 57 µM; on the % scale 0 is the no-effect control and ±100 the full control effect; nearly all actives have a fitted effect of over 65% in size
# KAT2A inh = qHTS Assay for Inhibitors of GCN5L2 | AID 504327, 2011 | actives 0.21% (n = 390,000) | GCN5L2 HAT assay, ThioGlo1 CoA-SH fluorescence | Potency, µM (highest dose often 58.9 µM), for the others: at the top dose activity change, negative = inhibition, actives largely listed as inhibitors; further: potency means the concentration at half of the fitted maximal effect; on the % scale 0 is the no-effect control and ±100 the full control effect
# Target sequence (Q92830 whole entry, looked up): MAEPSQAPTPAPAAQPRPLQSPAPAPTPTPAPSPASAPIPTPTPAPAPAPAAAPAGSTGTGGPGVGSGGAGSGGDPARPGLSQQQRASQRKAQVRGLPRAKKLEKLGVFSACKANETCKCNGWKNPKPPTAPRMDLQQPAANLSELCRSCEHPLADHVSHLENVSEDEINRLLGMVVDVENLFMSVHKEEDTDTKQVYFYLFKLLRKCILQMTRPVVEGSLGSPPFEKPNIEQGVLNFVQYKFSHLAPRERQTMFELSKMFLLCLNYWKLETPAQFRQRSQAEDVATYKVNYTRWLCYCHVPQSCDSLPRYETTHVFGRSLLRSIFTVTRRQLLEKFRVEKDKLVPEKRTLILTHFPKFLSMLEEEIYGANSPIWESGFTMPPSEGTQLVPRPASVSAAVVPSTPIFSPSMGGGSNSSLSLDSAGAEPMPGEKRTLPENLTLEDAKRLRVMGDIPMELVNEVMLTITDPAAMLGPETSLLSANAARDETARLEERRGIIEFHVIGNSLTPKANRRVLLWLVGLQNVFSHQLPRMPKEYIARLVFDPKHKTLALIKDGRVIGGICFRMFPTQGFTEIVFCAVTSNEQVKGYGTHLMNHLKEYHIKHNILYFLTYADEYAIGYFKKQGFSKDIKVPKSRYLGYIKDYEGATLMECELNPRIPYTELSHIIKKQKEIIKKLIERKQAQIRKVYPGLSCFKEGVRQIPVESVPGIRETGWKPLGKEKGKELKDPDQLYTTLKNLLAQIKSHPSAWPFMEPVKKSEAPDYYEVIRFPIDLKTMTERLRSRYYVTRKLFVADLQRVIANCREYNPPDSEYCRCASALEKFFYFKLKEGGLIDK
#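 Titration-based screen in which CoA formation is detected via maleimide probe ThioGlo1 (50uM) turning fluorescent on thiol reaction; substrates H3(1-25) 75uM and acetyl-CoA 70uM, GCN5L2 20nM, 20 min incubation at room temperature.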
# Rango release inh = qHTS Assay for Inhibitors of RanGTP induced Rango (Ran-regulated importin-beta cargo) - Importin beta complex dissociation. Snurportin-1 (Homo sapiens) + GTP-binding nuclear protein Ran (Homo sapiens) + Importin …. Biochemical FRET Rango-importin beta, RanGTP-induced dissociation. Potency, µM (titrated, usually from 46.1 µM), inactives show at the top dose activity change, negative = inhibition. actives 0.071% (n = 340,000); calls by dose curve; further: potency means the concentration at half of the fitted maximal effect; % of control where 0% means no effect; nearly all actives have a fitted effect of over 45% in size
#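 Compounds sat 5 min at room temperature with 0.1 uM Rango biosensor plus 0.25 uM importin beta, then FRET pre-read. RanGTP-RCC1 (0.6 uM Ran, 2mM GTP, 0.2 uM RCC1) added for 45 min, and the CFP/YFP post-read measured blocked complex dissociation.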
# VDR inh confirm = qHTS for Inhibitors of the vitamin D receptor (VDR): Hit Validation in Primary Screen. shares compounds with VDR inhibitor. VDR-coactivator inhibition assay, qHTS confirmation. Potency, µM, usual class: inhibitors. actives 89% (n = 840). AID 602199, 2012; further: potency means the concentration at half of the fitted maximal effect
# VDR FP = qHTS for Inhibitors of the vitamin D receptor (VDR): Hit Validation using a Fluorescein Assay; shares compounds with VDR inhibitor; VDR-coactivator binding, fluorescein fluorescence polarization; Potency, µM (series often up to 57.1 µM), for inactives: at the top dose activity change, negative = inhibition, actives largely listed as inhibitors; actives 48% (n = 840); further: potency means the concentration at half of the fitted maximal effect
# VDR bla = qHTS for Inhibitors of the vitamin D receptor (VDR): Hit Validation using a Beta-Lactamase Assay. shares compounds with VDR inhibitor. Potency, µM (titrated, usually from 46.1 µM), for inactives: top-dose activity change, negative = inhibition, actives largely listed as inhibitors. actives 23% (n = 840). VDR beta-lactamase reporter cells, FRET ratio; cells co-treated with VDR agonist LG190178; further: potency means the concentration at half of the fitted maximal effect; on the % scale 0 is the no-effect control and ±100 the full control effect
# VDR viability = qHTS for Inhibitors of the vitamin D receptor (VDR): Hit Validation using a Cytotoxicity Assay; shares compounds with VDR inhibitor; cytotoxicity counter-screen, cell viability, qHTS; Potency, µM (series often up to 48.3 µM), without a hit: top-dose activity change, negative = cytotoxicity, usual class: cytotoxic; actives 18% (n = 840); AID 602204, 2012;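 further: potency means the concentration at half of the fitted maximal effect; plate controls were DMSO for no effect and high-concentration cycloheximide for full effect; nearly all actives have a fitted effect of over 75% in size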
# * marks the source's active call; other numbers are inactive results; ? = inconclusive; . = not tested or not shown. The list is not random: actives were taken first. Their share in the collection is about 3.6%. Unless noted, the call rests on the fitted dose curve; in most records, active means well fitted curve in the direction sought with a large enough effect; inconclusive means small, poorly fitted or top-dose-only effect, or another doubt; inactive means no such curve, though single readings can be large; an effect the other way counts as inactive or inconclusive.
SMILES,PI5P4K alpha inh,Rango complex inh,VDR inhibitor,PLK1 PBD block,KAT2A inh,Rango release inh,VDR inh confirm,VDR FP,VDR bla,VDR viability
C=CCN1C(=O)/C(=N/n2cnnc2)c2ccccc21,-7,3%,40µM*,-23%,-2%,-1%,17*,?,23%,-26%
COc1ccc(C(=O)/C=C/C(=O)N(CC(=O)NC2CCCCC2)Cc2ccc(F)cc2)c(O)c1,-2,5%,79µM*,4.2µM*,0%,17%,11*,4.5µM*,13µM*,9.2µM*
CCOC(=O)c1[nH]c(C)c(CCC(=O)NCc2ccc(N(C)C)cc2)c1C,.,.,16%,.,-7%,.,.,.,.,.
CCOC(=O)COc1ccccc1/C=C\[N+](=O)[O-],-8,-2%,11µM*,7.5µM*,7%,-12%,3.4*,?,4.6µM*,8.2µM*
O=C(NC1CCCCCC1)C(=S)N1CCOCC1,-28,4%,18µM*,5.3µM*,3%,1%,21*,?,-4%,22%
O=c1[nH]c(CSc2nnc3ccccn23)nc2ccccc12,-5,-1%,4%,-5%,2%,34%,.,.,.,.
COc1ccc(OC)c(-c2c3cc(O)c(=O)cc-3oc3cc(O)c(O)cc23)c1,-101*,?,25µM*,2.1µM*,?,?,24*,?,-24%,?
O=C(/C=C/c1c(F)cccc1Cl)c1ccc(F)cc1,19,0%,45µM*,?,21%,-11%,11*,8.9µM*,29%,-17%
CN1C(=O)c2[nH]nc(-c3ccc(F)cc3)c2C1c1cccc(O)c1 (stereo not drawn),.,.,0%,.,-4%,.,.,.,.,.
CS(=O)(=O)c1ccc2nc(NC(=O)c3ccccc3)sc2c1,-12,1%,-17%,-9%,-9%,-8%,.,.,.,.
C=CCOc1c(Br)cc(/C=C2/C(=O)ON=C2C)cc1OC,-5,0%,45µM*,4.7µM*,-7%,11%,9.5*,?,-10%,11%
O=C(COc1ccccc1F)Nc1ccc2nc(SCC(=O)N3CCCC3)sc2c1,.,.,17%,.,-15%,.,.,.,.,.
O=C(O)c1ccc(CNc2ncnc3nc[nH]c23)cc1,.,.,-27%,.,.,.,.,.,.,.
